Inconclusive results are not listed. Calls of active or inactive are those of the source. How the source made its calls: active means hit-call score of the fitted dose curve at least 0.9, where 1 is the maximum; inconclusive means response in the unintended direction; inactive means score below 0.9.

Chain of human RAR-related Orphan Receptor gamma (RORg), RORC (gene 6097) (P51449 whole entry, looked up): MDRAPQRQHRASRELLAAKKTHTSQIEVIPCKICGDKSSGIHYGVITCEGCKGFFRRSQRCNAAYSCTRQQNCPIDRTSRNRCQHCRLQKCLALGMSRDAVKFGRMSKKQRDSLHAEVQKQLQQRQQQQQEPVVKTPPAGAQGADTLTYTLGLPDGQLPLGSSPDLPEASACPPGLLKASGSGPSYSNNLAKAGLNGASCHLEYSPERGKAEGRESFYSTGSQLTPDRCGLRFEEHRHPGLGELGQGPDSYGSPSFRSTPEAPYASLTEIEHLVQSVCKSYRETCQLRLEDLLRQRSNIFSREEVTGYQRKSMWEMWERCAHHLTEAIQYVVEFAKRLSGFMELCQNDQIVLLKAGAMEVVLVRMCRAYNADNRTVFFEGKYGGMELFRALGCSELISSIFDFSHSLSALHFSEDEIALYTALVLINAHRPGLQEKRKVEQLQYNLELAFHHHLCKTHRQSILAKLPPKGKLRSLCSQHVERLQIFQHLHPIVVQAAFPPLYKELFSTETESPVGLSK

The target of this assay is human RAR-related Orphan Receptor gamma (RORg), RORC (gene 6097) (UniProt P51449). Kind of assay: ATG_RORg_TRANS: Attagene TRANS-FACTORIAL HepG2 Assay for human RAR-related Orphan Receptor gamma (RORg) (AID 2283011).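 On AC50: potency for induction of reporter transcripts above DMSO so activators.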 As to the method:
ATG_TRANS is a cell-based, multiplexed-readout assay that uses HepG2, a human liver cell line, with measurements taken at 24 hours after chemical dosing in a 24-well plate.ATG_RORg_TRANS is one of 30 assay component(s) measured or calculated from the ATG_TRANS assay. It is designed to make measurements of mRNA induction, a form of inducible reporter, as detected with fluorescence intensity signals by Reverse transcription polymerase chain reaction (RT-PCR) and Capillary electrophoresis technology.Data from the assay component ATG_RORg_TRANS was analyzed into 1 assay endpoint. This assay endpoint, ATG_RORg_TRANS, was analyzed in the positive analysis fitting direction relative to DMSO as the negative control and baseline of activity. Using a type of inducible reporter, measures of mRNA for gain-of-signal activity can be used to understand the reporter gene at the transcription factor-level as they relate to the gene RORC. Furthermore, this assay endpoint can be referred to as a primary readout, because this assay has produced multiple assay endpoints where this one serves a reporter gene function. To generalize the intended target to other relatable targets, this assay endpoint is annotated to the nuclear receptor intended target family, where the subfamily is orphan.
Human liver HepG2 cells are transiently transfected with multiple reporter transcription units (MRTUs) in 6-well plates using FuGene 6 reagent (Roche; 3 ml FuGene/1 mg DNA). The MRTU constructs are regulated by a cis-regulating element (promoter). […] A major difference between the CIS and TRANS system is that in CIS activities of endogenous TFs are measured, whereas the TRANS assay evaluates changes in activities of exogenous, chimeric NR-Gal4 proteins. […] At the end of 24 hour incubation, total RNA was isolated using TriZol reagent (Invitrogen). The isolated RNA is then reverse-transcribed using oligo(dT) primer and Mo-MLV reverse transcriptase (Invitrogen) with DNAse I (Ambion) treatment for 30 min. The one-tenth of the produced cDNA was amplified by PCR using Taq DNA polymerase (Invitrogen) and two reporter sequence-specific primers. The PCR products were fluorescently labeled by primer extension with 6-arboxyfluorescein (6-FAM) 5'-labeled reporter sequence-specific primer (2 min at 95 C, 20 s at 68 C and 10 min at 72 C) and these products were digested with 5U of HpaI (New England Biolabs) for 2h at 37 C. The fragments were purified using Qiaquick PCR columns (Qiagen), analyzed on an ABI 3130xL genetic analyzer (Applied Biosystems) with peak positions identified by using a set of X-rhodamine (ROX)-labeled MapMarker1000 molecular weight standards (BioVentures). The raw capillary electrophoresis data was processed using Attagraph software (Attagene).
For `CO[Si](C)(CCC(F)(F)C(F)(F)C(F)(F)C(F)(F)C(F)(F)C(F)(F)F)OC`, the call was inactive.
On the same count and under the same terms, the same measure for `Nc1cc([N+](=O)[O-])cc(Cl)c1O`: “inactive”; for `C[Si](Cl)(Cl)CCC(F)(F)C(F)(F)C(F)(F)C(F)(F)C(F)(F)C(F)(F)F`: “inactive”.
Still for that read-out and setting: the same measure for `Nc1c(Br)cc([N+](=O)[O-])cc1Br`: “inactive”.
On to `C=CC(=O)OCCC(F)(F)C(F)(F)C(F)(F)C(F)(F)F`, for which the molecule was called inactive.
On the same count and under the same terms, the same measure for `CC(=O)C=O`: “inactive”.
The same measure, in the same setting: the same measure for `OCCCc1cccnc1`: “inactive”; for `C=C(C)C(=O)OCC(F)(F)C(F)(F)C(F)(F)C(F)F`: “inactive”.
The same measure, in the same setting: the same measure for `COCCOCCC[Si](C)(O[Si](C)(C)C)O[Si](C)(C)C`: “inactive”.
Consider `O=C1C=CC(=O)N1c1ccccc1`, for which the molecule was classed as inactive.
Still for that read-out and setting: to `CN(N=O)C(=O)N[C@@H]1[C@@H](O)[C@H](O)[C@@H](CO)O[C@@H]1O` belongs “inactive”; to `O=S(=O)(OCC(F)(F)F)C(F)(F)C(F)(F)C(F)(F)C(F)(F)F`, “inactive”.
For `CCN(CC)c1ccc(C=O)c(O)c1`, the result was inactive.
As for `N#CCCOCCC#N`, the molecule was classed as inactive.
Still for that read-out and setting: to `CC(C)CCCC(C)CCO` (stereo not given) belongs “inactive”; to `CCOC(OCC)OCC`, “inactive”; to `O=C1OC(=O)c2ccc3c4c(ccc1c24)C(=O)OC3=O`, “inactive”.
Same read-out and setting: to `CSc1ccc(Cl)cc1` belongs “inactive”; to `Cc1cc(=O)[nH]c(C(C)C)n1`, “inactive”.
On to `Cc1ccc2c(c1)OCC(=O)CO2`, for which the outcome was inactive.
For `NC(=O)C(F)(F)C(F)(F)C(F)(F)C(F)(F)C(F)(F)C(F)(F)C(F)(F)F`, the molecule was classed as inactive.
The same measure, in the same setting: to `CSc1ccc(O)cc1C` belongs “inactive”; to `Cc1cc(C)c(O)c(C(C)(C)C)c1`, “inactive”.
Still for that read-out and setting: to `CCCCCCCCn1sc(Cl)c(Cl)c1=O` belongs “inactive”; to `NC(=O)C(F)(F)C(F)(F)C(F)(F)F`, “inactive”; to `C=CCOC(=O)CC(C)C`, “inactive”.
The same measure, in the same setting: the same measure for `CCC(=O)OC(C)c1ccccc1` (stereo not given): “inactive”.
Consider `CCCC(=O)OCC(COC(=O)CCC)OC(=O)CCC`, for which the outcome was inactive.
Same read-out and setting: the same measure for `CCOCN(C(=O)CS(=O)(=O)O)c1c(C)cccc1CC`: “inactive”; for `O=C(O)C(F)(F)C(F)(F)C(F)(F)C(F)(F)C(F)(F)C(F)(F)C(F)F`: “inactive”; for `CCc1ccc(C)nc1`: “inactive”.
Take `CCN(CC)c1ccc2c(c1)Oc1cc(N(CC)CC)ccc1C21OC(=O)c2ccccc21`: the result was inactive.
On to `COC(F)(C(F)F)C(F)(F)F` (stereo not given), for which the molecule was called inactive.
On the same count and under the same terms, the same measure for `O=S(=O)(Cl)C(F)(F)C(F)(F)C(F)(F)C(F)(F)C(F)(F)C(F)(F)C(F)(F)C(F)(F)F`: “inactive”; for `O=c1[nH]cccc1O`: “inactive”; for `C=C(C)CCCC`: “inactive”.
Same read-out and setting: to `O=C(c1ccccc1)c1ccc(O)cc1O` belongs “inactive”; to `O=C(O)CCC(F)(F)C(F)(F)C(F)(F)C(F)(F)C(F)(F)C(F)(F)C(F)(F)F`, “inactive”.
A word on the AC50: it is the concentration at which the activity in the assay is half-maximal. Consider `CC(O)C#CC(C)O` (stereo not given), for which the AC50 was 136 µM (active).
In the case of `O=S(=O)(O)CCC(F)(F)C(F)(F)C(F)(F)C(F)(F)C(F)(F)C(F)(F)C(F)(F)C(F)(F)F`, the molecule was called inactive.

The record behind these values is PubChem BioAssay (EPA / NIEHS).
